# PubChem BioAssay (NCI)
# Values joined by “and” are separate entries in the source; they are usually repeats but may differ in a detail not shown here. Identical values can stand only once. Compounds without any hit were thinned out: in the full panel of roughly 79,000, 15% have a hit. Where a structure was tested more than once in an assay, its records may differ in their call. Active and inactive are the calls of the source. Rule as the data show it: active = growth inhibition above about 70%; inactive = the rest.
# Tests used:
# [1] = NCI Yeast Anticancer Drug Screen. Data for the rad50 strain (AID 155);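 also: 0% = growth of vehicle-only cultures of the same strain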; settings: S. cerevisiae rad50 strain growth inhibition; at 50.0 µM; stronger effect = higher value
# How it was run: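 DNA repair mutant yeast, compound exposure, growth read-out; inhibition is taken relative to vehicle.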
# [2] = NCI Yeast Anticancer Drug Screen. Data for the mec2-1 strain (AID 157); settings: S. cerevisiae mec2-1 strain, at 50.0 µM, stronger effect = higher value
# How it was run: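 Yeast mec2-1 mutant treated with compound. Readout: growth inhibition vs vehicle controls.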
# [3] = NCI Yeast Anticancer Drug Screen. Data for the sgs1 mgt1 strain (AID 161);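 also: 0% = growth of cultures given vehicle only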; settings: S. cerevisiae sgs1 mgt1 strain, at 50.0 µM, stronger effect = higher value
# How it was run: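 Read-out: growth inhibition vs vehicle controls. Cells: mutant yeast strain deficient in DNA damage repair.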
# [4] = NCI Yeast Anticancer Drug Screen. Data for the cln2 rad14 strain (AID 165);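 also: 0% = growth equal to vehicle treated cultures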; settings: S. cerevisiae cln2 rad14 strain, at 50.0 µM, stronger effect = higher value
# How it was run: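 cln2 rad14 yeast strain; compound exposure; growth inhibition read vs vehicle controls.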
# [5] = NCI Yeast Anticancer Drug Screen. Data for the bub3 strain (AID 167); settings: S. cerevisiae bub3 mutant strain, at 50.0 µM, stronger effect = higher value
# How it was run: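 In this screen, a yeast mutant lacking normal mitotic checkpoint function is challenged with compound. Relative growth versus vehicle gives the inhibition value.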
# [6] = NCI Yeast Anticancer Drug Screen. Data for the mlh1 rad18 strain (AID 175); settings: S. cerevisiae mlh1 rad18 strain growth inhibition; at 50.0 µM; stronger effect = higher value
# How it was run: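 Yeast w/ defined DNA-repair lesions; compound exposure; growth vs vehicle controls → % inhibition.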
Compound,growth inhibition [1],growth inhibition [2],growth inhibition [3],growth inhibition [4],growth inhibition [5],growth inhibition [6]
O=c1oc2ccccc2c(O)c1C(c1ccc(O)cc1)c1c(O)c2ccccc2oc1=O,-1.35% (inactive),3.1% (inactive),-6.4% (inactive),-2.95% (inactive),-3% (inactive),-33.9% (inactive)
CC1c2[nH]c3ccccc3c2CCN1C (centres undefined),4.2% (inactive),-21.7% (inactive),7.8% (inactive),13.5% (inactive),-6.95% (inactive),12.3% (inactive)
COc1cccc(C(O)CN(C)C)c1OC (centres undefined),7.05% (inactive),-6.65% (inactive),11.2% (inactive),30.2% (inactive),-9.85% (inactive),9.95% (inactive)
CC(=O)OC1CCC2(C)C(=CC=C3C4CCC(=O)C4(C)CCC32)C1 (centres undefined),5.85% (inactive) and 8.55% (inactive),44.6% (inactive) and 36.8% (inactive),-5.15% (inactive) and 3.5% (inactive),3% (inactive) and 2.9% (inactive),35.1% (inactive) and 34.3% (inactive),22.5% (inactive) and 10.2% (inactive)
C(#Cc1ccccc1)c1ccccc1,29.1% (inactive),5.25% (inactive),,-13.6% (inactive),-11.3% (inactive),-3.6% (inactive)
C[C@]12Cc3cnc(-c4ccccc4)nc3C[C@@H]1CC[C@@H]1[C@@H]2CC[C@@]2(C)[C@H]1CC[C@]2(C)O,23.6% (inactive),25.1% (inactive),13.1% (inactive),9.55% (inactive),39.5% (inactive),20.1% (inactive)
CCNC(=O)C(C)Br (centres undefined),19.4% (inactive),13.1% (inactive),23.5% (inactive),-3.55% (inactive),,23.9% (inactive)
CCCCP(=O)(CCCC)CCCC.CCCCP(=O)(CCCC)CCCC.CCCCP(=O)(CCCC)CCCC.CCCCP(=O)(CCCC)CCCC.[Ce+3].[O-][Cl+3]([O-])([O-])O,43.9% (inactive),,30.6% (inactive),33.9% (inactive),62.1% (inactive),42.4% (inactive)
[Cl][Sn]([Cl])([c]1ccccc1)[c]1ccccc1,0.95% (inactive) and 97.1% (active),29.9% (inactive) and 96.2% (active),41.5% (inactive) and 95.1% (active),-35.4% (inactive) and 95.2% (active),,51% (inactive) and 97.2% (active)
CC(=O)CC(C)=O.[Cl][Sb]1([Cl])[CH2]CC[CH2]1,-22.4% (inactive),-11.8% (inactive),,-0.75% (inactive),1.25% (inactive),5.55% (inactive)
COc1ccc2n[se]nc2c1,46.4% (inactive),28.1% (inactive),26.9% (inactive),11.6% (inactive),,21% (inactive)
O=C1CC2OCC=C3CN4CCC56c7ccccc7N1C5C2C3CC46 (centres undefined) (tested in a mixture with another compound),25% (inactive) and 2.65% (inactive) and 6.9% (inactive),-7.15% (inactive) and 22.6% (inactive) and -14.6% (inactive),-15.7% (inactive) and -7.3% (inactive) and -9.45% (inactive),,3.35% (inactive) and 5.1% (inactive) and -9.9% (inactive),5.7% (inactive) and 9.45% (inactive) and 10.1% (inactive)
CC(=O)OC1CC(OC2C(O)CC(OC3C(O)CC(OC4CCC5(C)C(CCC6C5CCC5(C)C(C7=CC(=O)OC7)C(O)CC65O)C4)OC3C)OC2C)OC(C)C1OC1OC(CO)C(O)C(O)C1O (centres undefined),18.1% (inactive),8.8% (inactive),,8.1% (inactive),21.8% (inactive),
CC(C)CCC(=O)O[C@H]1CC[C@@]2(C)C(=CC[C@@H]3[C@@H]2CC[C@]2(C)C(=O)CC[C@@H]32)C1,26.2% (inactive),8.4% (inactive),,17.1% (inactive),1.95% (inactive),23.3% (inactive)
CNC(=S)P(c1ccccc1)c1ccccc1,9.4% (inactive),15.2% (inactive),7.1% (inactive),22.4% (inactive),,10.4% (inactive)
COc1ccc(/C=C/c2cc(OC)c3c(c2)OCO3)cc1O,4.4% (inactive),5.45% (inactive),-9.55% (inactive),0.9% (inactive),,-7.75% (inactive)
Nc1nc(N)c2cnnn2n1,18.1% (inactive),,17.3% (inactive),11.9% (inactive),4.05% (inactive),20.8% (inactive)
CC[C@H]1CN2CCc3c([nH]c4ccccc34)[C@@H]2C[C@@H]1/C(=C\OC)C(=O)OC,8.45% (inactive),3.8% (inactive),,9.35% (inactive),21.6% (inactive),0.65% (inactive)
CC(C)(C)C1(C)CN(N=O)C(=O)O1 (centres undefined),-5.05% (inactive),,-9.5% (inactive),-26.1% (inactive),5.85% (inactive),-15.5% (inactive)
C/C=C/COC(=O)CO[N+](=O)[O-],2% (inactive),,-5.3% (inactive),-12.8% (inactive),-0.5% (inactive),-0.15% (inactive)
CC1=CC(=O)C=CC1=Nc1ccc(N(CCCl)CCCl)cc1,22.4% (inactive),11.2% (inactive),6.65% (inactive),2.95% (inactive),,-5.25% (inactive)
